Measurements as given in PubChem BioAssay (Tox21).
Values joined by “and” are separate entries in the source; they are usually repeats but may differ in a detail not shown here. Equal entries are not always repeated. Records with an inconclusive call do not appear. Some compounds were tested as several samples or in several runs, with calls that do not always agree. Active and inactive are the calls of the source. Calls come from the whole dose curve; as a rule, active = well fitted curve in the direction sought with a large enough effect in the repeat runs; inconclusive = weak or mixed curves; inactive = no such curve, though single readings can be large; an effect the other way counts as inactive or inconclusive.

assay: Human pregnane X receptor (PXR) small molecule agonists, qHTS cell viability counter screen (AID 1346977); conditions: PXR-Luc HepG2 viability, CellTiter-Fluor, 24 h; series mostly up to 92.4 µM; activity change, negative = cytotoxicity: at the top concentration; note: nearly all actives have a fitted effect of over 50% in size; note: potency is the fitted concentration of half-maximal effect
Procedure, shortened: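 After a 5hr pre-incubation, PXR-Luc HepG2 cells received compounds plus positive control in DMSO and were kept 24hr at 37C. Cell viability was quantified by fluorescence from CellTiter-Fluor added for the final hour.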
% is set by controls: 0 for no effect and ±100 for the full control effect.

Compound | activity change, negative = cytotoxicity | Potency
Cc1ccc2ccccc2c1 | -2.1% (inactive) | 
C=CCOC(C)=O | 4.96% (inactive) | 
O=C1NCN(c2ccccc2)C12CCN(CCCOc1ccc(F)cc1)CC2 |  | 6.68 µM (active)
CCCCCC[N+](=O)[O-] | 2.9% (inactive) | 
OCCCBr | 12.4% (inactive) | 
CCOc1nc(F)cc2nc(S(=O)(=O)Nc3c(Cl)cccc3Cl)nn12 | -10.9% (inactive) | 
Cl/C=C\Cl | -1.33% (inactive) | 
Cl/C=C\C[N+]12CN3CN(CN(C3)C1)C2 | -6.15% (inactive) | 
C=CC(=O)OCCCCO | -19% (inactive) | 
CN1C(=O)NC(=O)C(C)(C2=CCCCC2)C1=O (stereo not given) | 2.13% [at 42.5 µM] (inactive) | 
C[C@@H]1CC[C@H]2[C@@H](C)C(=O)O[C@@H]3O[C@@]4(C)CC[C@@H]1[C@]32OO4 | -0.746% [at 42.5 µM] (inactive) | 
O=C(NC(=O)c1c(F)cccc1F)Nc1ccc(OC(F)(F)C(F)OC(F)(F)F)c(Cl)c1 (stereo not given) | 5.7% [at 42.5 µM] (inactive) | 
COC(=O)c1cncn1C(C)c1ccccc1 (stereo not given) | 7.61% [at 42.5 µM] (inactive) | 
O=C(N[C@H](c1ccccc1)[C@@H]1CN2CCC1CC2)c1c(Cl)ccc(C(F)(F)F)c1Cl |  | 49.3 µM (active)
O=NN1CCCCCC1 | -2.9% (inactive) | 
CCOP(=O)(OCC)Oc1ccc([N+](=O)[O-])cc1 |  | inactive
CCCCCCCCOC(=O)c1ccc(C(=O)OCCCCCCCC)c(C(=O)OCCCCCCCC)c1 | -0.18% (inactive) | 
II | -11.9% (inactive) | 

Compound | activity change, negative = cytotoxicity | Potency
S=C=NCc1ccccc1 | -17.5% (inactive) | 
CCn1cc[n+](C)c1 |  | inactive and 54.5 µM (active)
CCOP(O)OCC | 8.55% (inactive) | 
CCBr | 3.15% (inactive) | 
Cc1c(F)c(F)c(COC(=O)C2C(/C=C(\Cl)C(F)(F)F)C2(C)C)c(F)c1F (stereo not given) | 26.7% (inactive) | 
NCCCNCCCN | -0.513% (inactive) | 
O=C(Nc1ccccc1)Nc1ccnc(Cl)c1 |  | 43.3 µM (active)
C=CC(=O)OCC(C)C | -1.55% (inactive) | 
CC(C)(C)C(O)C(Oc1ccc(Cl)cc1)n1cncn1 (stereo not given) | 1.24% (inactive) | 
N#Cc1cc(I)c(O)c(I)c1 |  | 43.3 µM (active)
c1ccc(CN2CCNCC2)cc1 | -13.4% [at 240 µM] (inactive) | 
CC/C(=N\OC/C=C/Cl)C1=C(O)CC(C2CCOCC2)CC1=O (stereo not given) | 8.99% (inactive) | 
CC(C)(CCl)C(=O)Cl | 14.2% (inactive) | 
C=CC(=O)OC | 8.92% (inactive) | 
Cc1ccccc1CCl | 2.31% (inactive) | 
C=CC[C@]1(O)CC[C@H]2[C@@H]3CCC4=CC(=O)CCC4=C3C=C[C@@]21C | -12.3% [at 42.5 µM] (inactive) | 
O=C(NCc1cccnc1)Nc1ccc([N+](=O)[O-])cc1 | 20.4% (inactive) | 

assay: Caspase-3/7 induction in HepG2 cells by small molecules, qHTS assay (AID 1346978); conditions: HepG2 caspase-3/7 activation, Caspase-Glo luminescence, 17 h; series mostly up to 92.4 µM; caspase activation: at the top concentration; note: nearly all actives have a fitted effect of over 15% in size
Procedure, shortened: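 Caspase-3/7 induction was measured by Caspase-Glo 3/7 luminescence (30 min, room temperature) after a 17 hr compound exposure of wild-type HepG2 cells seeded at 2,000 per well and pre-incubated 5 hr.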

Compound | caspase activation | Potency
Cc1ccc2ccccc2c1 | -1.18% (inactive) | 
C=CCOC(C)=O | -0.124% (inactive) | 
O=C1NCN(c2ccccc2)C12CCN(CCCOc1ccc(F)cc1)CC2 | 7.77% [at 42.5 µM] (inactive) | 
CCCCCC[N+](=O)[O-] | -0.797% (inactive) | 
OCCCBr | 0.25% (inactive) | 
CCOc1nc(F)cc2nc(S(=O)(=O)Nc3c(Cl)cccc3Cl)nn12 | 2.22% (inactive) | 
Cl/C=C\Cl | 0.345% (inactive) | 
Cl/C=C\C[N+]12CN3CN(CN(C3)C1)C2 | 5.24% (inactive) | 
C=CC(=O)OCCCCO | -1.28% (inactive) | 
CN1C(=O)NC(=O)C(C)(C2=CCCCC2)C1=O (stereo not given) | 0.0311% [at 42.5 µM] (inactive) | 
C[C@@H]1CC[C@H]2[C@@H](C)C(=O)O[C@@H]3O[C@@]4(C)CC[C@@H]1[C@]32OO4 | 0.239% [at 42.5 µM] (inactive) | 
O=C(NC(=O)c1c(F)cccc1F)Nc1ccc(OC(F)(F)C(F)OC(F)(F)F)c(Cl)c1 (stereo not given) | 0.661% [at 42.5 µM] (inactive) | 
COC(=O)c1cncn1C(C)c1ccccc1 (stereo not given) | 1.98% [at 42.5 µM] (inactive) | 
O=C(N[C@H](c1ccccc1)[C@@H]1CN2CCC1CC2)c1c(Cl)ccc(C(F)(F)F)c1Cl | 11% (inactive) | 
O=NN1CCCCCC1 | 0.021% (inactive) | 
CCOP(=O)(OCC)Oc1ccc([N+](=O)[O-])cc1 |  | inactive
CCCCCCCCOC(=O)c1ccc(C(=O)OCCCCCCCC)c(C(=O)OCCCCCCCC)c1 | 1.8% (inactive) | 
II | -5.68% (inactive) | 

Compound | caspase activation | Potency
S=C=NCc1ccccc1 | 0.21% (inactive) | 
CCn1cc[n+](C)c1 |  | inactive
CCOP(O)OCC | 0.639% (inactive) | 
CCBr | 0.397% (inactive) | 
Cc1c(F)c(F)c(COC(=O)C2C(/C=C(\Cl)C(F)(F)F)C2(C)C)c(F)c1F (stereo not given) | -0.379% (inactive) | 
NCCCNCCCN | -0.0735% (inactive) | 
O=C(Nc1ccccc1)Nc1ccnc(Cl)c1 | -12.2% (inactive) | 
C=CC(=O)OCC(C)C | -4.52% (inactive) | 
CC(C)(C)C(O)C(Oc1ccc(Cl)cc1)n1cncn1 (stereo not given) | -1.7% (inactive) | 
N#Cc1cc(I)c(O)c(I)c1 | -7.06% (inactive) | 
c1ccc(CN2CCNCC2)cc1 | 0.0123% [at 240 µM] (inactive) | 
CC/C(=N\OC/C=C/Cl)C1=C(O)CC(C2CCOCC2)CC1=O (stereo not given) | -0.591% (inactive) | 
CC(C)(CCl)C(=O)Cl | 0.284% (inactive) | 
C=CC(=O)OC | -0.214% (inactive) | 
Cc1ccccc1CCl | 0.163% (inactive) | 
C=CC[C@]1(O)CC[C@H]2[C@@H]3CCC4=CC(=O)CCC4=C3C=C[C@@]21C | 0.593% [at 42.5 µM] (inactive) | 
O=C(NCc1cccnc1)Nc1ccc([N+](=O)[O-])cc1 | -0.125% (inactive) | 

assay: Caspase-3/7 induction in CHO-K1 cells by small molecules, qHTS cell viability counter screen (AID 1346979); conditions: CellTiter-Fluor fluorescence, 17 h; series mostly up to 92.4 µM; activity change, negative = cytotoxicity: at the top concentration; note: nearly all actives have a fitted effect of over 35% in size; note: potency is the fitted concentration of half-maximal effect
Procedure, shortened: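 Multiplexed with Caspase-Glo 3/7 in CHO-K1 cells, this counter screen added CellTiter-Fluor after 16hr of compound exposure and recorded fluorescence 1hr later.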

Compound | activity change, negative = cytotoxicity | Potency
Cc1ccc2ccccc2c1 | 0.986% (inactive) | 
C=CCOC(C)=O | -0.531% (inactive) | 
O=C1NCN(c2ccccc2)C12CCN(CCCOc1ccc(F)cc1)CC2 |  | 26.6 µM (active)
CCCCCC[N+](=O)[O-] | 0.405% (inactive) | 
OCCCBr | -0.382% (inactive) | 
CCOc1nc(F)cc2nc(S(=O)(=O)Nc3c(Cl)cccc3Cl)nn12 | -12.2% (inactive) | 
Cl/C=C\Cl | 9.04% (inactive) | 
Cl/C=C\C[N+]12CN3CN(CN(C3)C1)C2 | -0.662% (inactive) | 
C=CC(=O)OCCCCO |  | 54.5 µM (active)
CN1C(=O)NC(=O)C(C)(C2=CCCCC2)C1=O (stereo not given) | 8.13% [at 42.5 µM] (inactive) | 
C[C@@H]1CC[C@H]2[C@@H](C)C(=O)O[C@@H]3O[C@@]4(C)CC[C@@H]1[C@]32OO4 |  | 4.22 µM (active)
O=C(NC(=O)c1c(F)cccc1F)Nc1ccc(OC(F)(F)C(F)OC(F)(F)F)c(Cl)c1 (stereo not given) | 5.81% [at 42.5 µM] (inactive) | 
COC(=O)c1cncn1C(C)c1ccccc1 (stereo not given) | 0.66% [at 42.5 µM] (inactive) | 
O=C(N[C@H](c1ccccc1)[C@@H]1CN2CCC1CC2)c1c(Cl)ccc(C(F)(F)F)c1Cl |  | 78.1 µM (active)
O=NN1CCCCCC1 | 6.98% (inactive) | 
CCOP(=O)(OCC)Oc1ccc([N+](=O)[O-])cc1 |  | inactive
CCCCCCCCOC(=O)c1ccc(C(=O)OCCCCCCCC)c(C(=O)OCCCCCCCC)c1 | -1.85% (inactive) | 
II |  | 54.5 µM (active)

Compound | activity change, negative = cytotoxicity | Potency
S=C=NCc1ccccc1 | -3.54% (inactive) | 
CCn1cc[n+](C)c1 |  | inactive
CCOP(O)OCC | 0.082% (inactive) | 
CCBr | 5.62% (inactive) | 
Cc1c(F)c(F)c(COC(=O)C2C(/C=C(\Cl)C(F)(F)F)C2(C)C)c(F)c1F (stereo not given) | 7.52% (inactive) | 
NCCCNCCCN | 1.9% (inactive) | 
O=C(Nc1ccccc1)Nc1ccnc(Cl)c1 |  | 48.6 µM (active)
C=CC(=O)OCC(C)C | 0.0632% (inactive) | 
CC(C)(C)C(O)C(Oc1ccc(Cl)cc1)n1cncn1 (stereo not given) | 0.671% (inactive) | 
N#Cc1cc(I)c(O)c(I)c1 |  | 68.6 µM (active)
c1ccc(CN2CCNCC2)cc1 | -0.362% [at 240 µM] (inactive) | 
CC/C(=N\OC/C=C/Cl)C1=C(O)CC(C2CCOCC2)CC1=O (stereo not given) | 11% (inactive) | 
CC(C)(CCl)C(=O)Cl | 1.47% (inactive) | 
C=CC(=O)OC | 4.28% (inactive) | 
Cc1ccccc1CCl | 1.01% (inactive) | 
C=CC[C@]1(O)CC[C@H]2[C@@H]3CCC4=CC(=O)CCC4=C3C=C[C@@]21C |  | 7.5 µM (active)
O=C(NCc1cccnc1)Nc1ccc([N+](=O)[O-])cc1 | 1.31% (inactive) | 
